Data reported in PubChem BioAssay AID1159580 (chemical genetic matrix, 2015).
“And” between values parts separate entries of the source, which are not always exact repeats. Equal values may be shown once. Hit rate of the full screen: of about 5,500 compounds, about 2,000 (36%) were called active. Inconclusive results (about 18%) are left out. Rule as the data show it: active = normalized growth mostly below about 0.91 (no sharp cut-off); inconclusive = no clear call, values can overlap the other calls; inactive = mostly above about 0.92. Some of the results follow.

Test: chemical genetic growth profiling, strain panel (AID 1159580);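 also: tested at 20 µM; growth read once vehicle control cultures reached saturation at 30 °C; 1 = growth at the plate median or of vehicle wells; lower values mean less growth of the strain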
Conditions: S. cerevisiae deletion strains, growth OD

Measured: normalized growth

NC(=O)N/N=C\c1ccc([N+](=O)[O-])o1
inactive: locus YAL021C, strain ccr4, hits give low values 0.987 | locus YAL026C, strain drs2, hits give low values 0.988 | locus YAL030W, strain snc1, hits give low values 1 | locus YBL061C, strain skt5, hits give low values 0.997 | locus YBR009C, strain hhf1, hits give low values 0.978 | locus YBR021W, strain FUR4, hits give low values 1.02 | locus YBR023C, strain chs3, hits give low values 0.996 | locus YBR171W, strain sec66, hits give low values 1.01 | locus YBR229C, strain ROT2, hits give low values 0.997 | locus YBR231C, strain swc5, hits give low values 0.993 | locus YBR279W, strain paf1, hits give low values 0.995 | locus YCL011C, strain gbp2, hits give low values 0.986 | locus YCL016C, strain dcc1, hits give low values 0.992 | locus YCL029C, strain bik1, hits give low values 0.99 | locus YCL061C, strain MRC1, hits give low values 1.01 | locus YCL069W, strain vba3, hits give low values 1 | locus YCR088W, strain abp1, hits give low values 0.972 | locus YDL005C, strain med2, hits give low values 0.989 | locus YDL035C, strain GPR1, hits give low values 1.01 | locus YDL040C, strain nat1, hits give low values 0.995 | locus YDL074C, strain BRE1, hits give low values 1.08 | locus YDL101C, strain DUN1, hits give low values 0.993 | locus YDL134C, strain PPH21, hits give low values 1 | locus YDL185W, strain tfp1, hits give low values 0.963 | locus YDL192W, strain arf1, hits give low values 0.99 | locus YDR001C, strain nth1, hits give low values 0.991 | locus YDR069C, strain doa4, hits give low values 0.975 | locus YDR101C, strain arx1, hits give low values 0.977 | locus YDR137W, strain rgp1, hits give low values 1.04 | locus YDR159W, strain sac3, hits give low values 0.993 | locus YDR162C, strain NBP2, hits give low values 1.01 | locus YDR195W, strain ref2 0.967 | locus YDR297W, strain sur2, hits give low values 0.991 | locus YDR318W, strain mcm21, hits give low values 0.983 | locus YDR334W, strain swr1, hits give low values 0.992 | locus YDR335W, strain msn5, hits give low values 0.999 | locus YDR388W, hits give low values 0.984 | locus YDR392W, strain spt3, hits give low values 0.925 | locus YDR502C, strain sam2, hits give low values 0.978 | locus YEL003W, strain gim4, hits give low values 1 | locus YEL037C, strain rad23, hits give low values 1 | locus YEL061C, strain CIN8 (second series), hits give low values 1 | locus YEL061C, strain CIN8, hits give low values 1.02 | locus YER015W, strain faa2, hits give low values 0.962 | locus YER016W, strain bim1, hits give low values 0.968 | locus YER110C, hits give low values 0.966 | locus YER111C, strain swi4, hits give low values 1.01 | locus YER155C, strain BEM2 (second series), hits give low values 0.962 | locus YER155C, strain BEM2, hits give low values 0.994 | locus YER167W, strain BCK2, hits give low values 1 | locus YFR010W, strain ubp6, hits give low values 0.985 | locus YGL078C, strain dbp3, hits give low values 0.995 | locus YGL086W, strain mad1, hits give low values 0.971 | locus YGL167C, strain pmr1, hits give low values 0.994 | locus YGL173C, strain kem1, hits give low values 1.01 | locus YGL227W, strain vid30, hits give low values 1.01 | locus YGL240W, strain doc1, hits give low values 0.952 | locus YGL248W, strain PDE1, hits give low values 0.999 | locus YGL253W, strain hxk2, hits give low values 1.01 | locus YGR135W, strain pre9, hits give low values 0.989 | locus YGR229C, strain SMI1, hits give low values 1.07 | locus YGR252W, strain gcn5, hits give low values 0.951 | locus YHR013C, strain ard1, hits give low values 1.01 | locus YHR027C, strain rpn1, hits give low values 0.988 | locus YHR030C, strain SLT2, hits give low values 0.992 and 0.97 | locus YHR079C, strain IRE1 (second series), hits give low values 0.978 | locus YHR079C, strain IRE1, hits give low values 0.96 | locus YHR094C, strain hxt1, hits give low values 0.982 | locus YHR129C, strain ARP1, hits give low values 0.999 | locus YHR142W, strain chs7, hits give low values 1.02 | locus YHR200W, strain rpn10, hits give low values 0.989 | locus YIL066C, strain RNR3, hits give low values 1.01 | locus YIL073C, strain SPO22, hits give low values 0.975 | locus YIL125W, strain kgd1, hits give low values 0.983 | locus YIR030C, strain dcg1, hits give low values 0.989 | locus YJL092W, strain hpr5, hits give low values 0.997 | locus YJL095W, strain BCK1 (second series), hits give low values 0.992 | locus YJL095W, strain BCK1, hits give low values 0.985 and 0.968 | locus YJL115W, strain asf1, hits give low values 1.02 | locus YJL129C, strain trk1, hits give low values 1.05 | locus YJL134W, strain LCB3, hits give low values 1 | locus YJL154C, strain vps35, hits give low values 0.992 | locus YJL164C, strain tpk1, hits give low values 0.966 | locus YJL166W, strain qcr8, hits give low values 0.984 | locus YJL168C, strain set2, hits give low values 0.979 | locus YJL187C, strain SWE1 (second series), hits give low values 0.998 | locus YJL187C, strain SWE1, hits give low values 0.996 | locus YJR043C, strain POL32, hits give low values 0.977
